Measurements published in PubChem BioAssay (NCI).
Several values for one entry are separate records, joined by “and”; a condition that tells them apart may be missing. Equal values may be shown once. This is part of a sample that, as a whole, favours compounds with a hit. Of some 83,000 tested, about 20% had one in any assay.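 The endpoint reported here, percent growth, reads 100 for growth as untreated, 0 for no net growth and -100 for all cells dead.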 Activity calls are given as the source filed them. Rule for the calls: active = growth percent below 10; inactive = the rest.

test system: MDA-MB-468 breast; assay: NCI-60 one-dose screen, 48 h (100 = growth as untreated, 0 = no growth, -100 = all killed); conditions: 10 µM unless noted

**Q.** How did the growth turn out when `O=C1C2=C(C(=O)c3ccccc31)C(O)(S(=O)(=O)O)C(O)(S(=O)(=O)O)C1N=CC=CC21` (stereo not given) was run?
**A.** The growth was 18.4% (inactive).

**Q.** Which growth does the source give for `O=C(Nc1cc(Cl)ccc1O)c1ccccc1Nc1ccnc(C(F)(F)F)c1` here?
**A.** Its growth is 12.7% (inactive).

**Q.** With `CCOC(=O)c1sc2ncnc(Nc3ccc4c(cnn4C(=O)Nc4ccc(C)c(Cl)c4)c3)c2c1C` as the molecule, how does the growth read?
**A.** The growth was 95.1% (inactive).

**Q.** With `O=[N+]([O-])c1cc(Cl)cc(Cl)c1O` as the molecule, how does the growth read?
**A.** Its growth is 104% (inactive).

**Q.** With `O/N=C/c1cccs1` as the molecule, how does the growth read?
**A.** The growth was 106% (inactive).

**Q.** Which growth does the source give for `Cc1ccc(C=C2C(=O)NC(=O)NC2=O)cc1` here?
**A.** Its growth is 108% (inactive).

**Q.** `NC(N)=Nc1ccc(Oc2cccc(Nc3ccc(Cl)c(C(F)(F)F)c3)c2)cn1` was tested. Which growth did it give?
**A.** The growth was -84.4% (active).

**Q.** For `O=c1c(O)cccn1CCCNCCCN(CCCn1cccc(O)c1=O)CCCn1cccc(O)c1=O`, which growth is on record?
**A.** The growth was 109% (inactive).

**Q.** For `CCc1ccc(NC(=O)N[C@@H](Cc2cccc(C)c2)C(=O)N[C@@H]2C(=O)N3CCC[C@H]3C(=O)N3CCCC[C@H]3C(=O)N[C@@H](CO)C(=O)N3C[C@H](C)C[C@H]3C(=O)O[C@H]2C)c(F)c1`, which growth is on record?
**A.** The growth was -14.2% (active).

**Q.** For `COc1cc(Cc2cc(-c3ccc(Cl)cc3)n[nH]c2=O)ccc1O`, which growth is on record?
**A.** The growth was 73.9% (inactive).

**Q.** `COc1ccc(-n2c(SCc3cc(OC)c(OC)c(OC)c3)nc3ccc(C)cc3c2=O)cc1` was tested. Which growth did it give?
**A.** The growth was 46.8% (inactive).

**Q.** For `O=C(Nc1cccc(-c2nc(-c3ccc(NC(=O)c4cccnc4)cc3Cl)no2)c1)Nc1ccc(NC(=O)C2CC2)c(C(F)(F)F)c1`, which growth is on record?
**A.** Its growth is -72.6% (active).

**Q.** Which growth does the source give for `NS(=O)(=O)c1ccc(Nc2cc(-c3ccccc3)nc(SCC(=O)c3ccccc3)n2)cc1` here?
**A.** The growth was 99.3% (inactive).

**Q.** How did the growth turn out when `Nc1c(C(=O)Nc2cccc3c2OCCO3)sc2nc3c(cc12)CN(Cc1ccccc1)CC3` was run?
**A.** The growth was 38.8% (inactive).

**Q.** `O=C(Oc1cccc(OC(=O)c2ccccc2)c1)c1ccccc1` was tested. Which growth did it give?
**A.** Its growth is 110% (inactive) and 101% (inactive).

**Q.** For `O=C1OCC2=C1C(c1ccccc1)c1cc3c(cc1N2CCO)OCO3` (stereo not given), which growth is on record?
**A.** The growth was 9.26% (active).

**Q.** How did the growth turn out when `Cc1ccc(Cc2c(C=O)nc(N)[nH]c2=O)c2ccccc12` was run?
**A.** The growth was 106% (inactive).

**Q.** Which growth does the source give for `COc1ccccc1CNc1nc(N)nc2[nH]c3ccc(O)cc3c12` here?
**A.** Its growth is 45.2% (inactive).

**Q.** For `O=c1cc(-c2ccccc2)[nH]c2ccccc12`, which growth is on record?
**A.** The growth was 59.5% (inactive).

**Q.** `COc1ccc(/C(=C\c2ccccc2)C(=O)O)cc1OC` was tested. Which growth did it give?
**A.** The growth was 93.2% (inactive).

**Q.** How did the growth turn out when `Cc1cn2c(/C=C3/C(=O)Nc4c3ccc3ccccc43)c(C(F)(F)F)nc2s1` was run?
**A.** The growth was 7.93% (active).

**Q.** For `O=C(CN1CCN(c2ccc(Cl)cc2)CC1)N1CCN(c2nnc(-c3ccccc3)c(-c3ccccc3)n2)CC1`, which growth is on record?
**A.** The growth was 35.1% (inactive).

**Q.** `CCOC(=O)NC(/C=C/c1ccccc1)NC(=O)OCC` was tested. Which growth did it give?
**A.** The growth was 99.7% (inactive).

**Q.** Which growth does the source give for `O=C(Nc1ccc(-n2cc(-c3ccncc3)c(-c3ccc(Cl)c(O)c3)n2)cc1)Nc1ccc(Cl)c(C(F)(F)F)c1` here?
**A.** Its growth is -19.8% (active).

**Q.** For `O=S(=O)(NCCNc1nccc(-c2c(-c3cccc(F)c3)nc3occn23)n1)c1cccc2ccccc12`, which growth is on record?
**A.** Its growth is 35.2% (inactive).

**Q.** With `Cc1ccc(CSc2nc(-c3ccc(Cl)cc3)c(C#N)c(N3CCNCC3)n2)cc1` as the molecule, how does the growth read?
**A.** The growth was 81.5% (inactive).

**Q.** `CNC(=O)c1cc(Oc2ccc3nc(NC(=O)NC(C)C)sc3c2)ccn1` was tested. Which growth did it give?
**A.** Its growth is 34.3% (inactive).

**Q.** `C=C1C(=O)O[C@H]2[C@H]1CC/C(COC(=O)/C=C\C(=O)NCc1ccc(Cn3c(=O)sn(CCCC)c3=O)cc1)=C\CC[C@@]1(C)O[C@@H]21` was tested. Which growth did it give?
**A.** The growth was -70.9% (active).

**Q.** How did the growth turn out when `[N-]=[N+]=Nc1ncc(-c2ccc(C(F)(F)F)cc2)c(NC2CCCCCC2)n1` was run?
**A.** The growth was 28.9% [100 µM] (inactive).

**Q.** For `CC12CCCC(CC(=O)c3[nH]c4ccccc4c31)C2` (stereo not given), which growth is on record?
**A.** The growth was -47.5% (active).

**Q.** With `Nc1ccc(C(=O)CSc2nc3ccccc3[nH]2)cc1` as the molecule, how does the growth read?
**A.** The growth was 93.2% (inactive).

**Q.** For `CCN(CC)CCCNc1nccc2ccc(Cl)cc12`, which growth is on record?
**A.** Its growth is 97.5% (inactive).

**Q.** How did the growth turn out when `COc1cc(-c2cc(C(=O)N3CCN(C(=O)c4ccccc4NCc4cccs4)CC3)nc3cc(-c4ccccc4)nn23)cc(OC)c1OC` was run?
**A.** Its growth is 64.6% (inactive).

**Q.** `Oc1ccc(Cc2ccccc2Cl)c(O)c1` was tested. Which growth did it give?
**A.** The growth was 98.4% (inactive).

**Q.** Which growth does the source give for `CN1CCN(c2ccc3nc(-c4[nH]ncc4Nc4ncnc5[nH]ccc45)[nH]c3c2)CC1` here?
**A.** Its growth is -55.6% (active).

**Q.** For `C/C(=N\O)c1ccc(NC(=O)CSc2nnc(-c3cc(-c4ccc(S(C)(=O)=O)cc4)nc4ccccc34)n2-c2ccccc2)cc1`, which growth is on record?
**A.** Its growth is 92.6% (inactive).

**Q.** How did the growth turn out when `O=C(/C(=C/c1ccc([N+](=O)[O-])cc1)SCc1ccc(F)cc1)c1ccc(F)cc1` was run?
**A.** Its growth is 83.7% (inactive).

**Q.** Which growth does the source give for `CN(N)c1nc2sc3c(c2c(=O)[nH]1)CCCC3` here?
**A.** The growth was 113% (inactive).

**Q.** For `CN(C)CC(=O)Nc1ccc2ncnc(Nc3ccc(Oc4cccc(C(F)(F)F)c4)c(Cl)c3)c2c1`, which growth is on record?
**A.** The growth was -2% (active).

**Q.** With `NC(=O)c1cc(Cl)ccc1NC(=O)c1ccccc1-c1ccccc1` as the molecule, how does the growth read?
**A.** Its growth is 25.4% (inactive).
